Assay results as given in the supplement of paper PMC6522484.
± gives the standard deviation of the averaged measurements.

Experiments:
[1] = tested on: DLD1; experiment: cell viability (CellTiter-Glo) relative to plate median (fraction of plate median); higher = more viable cells; conditions: 10 µM, treatment time 24 h
Procedure, shortened: (§1)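 Colorectal cancer cells expressing a stably transduced lentiviral TCF/Wnt firefly luciferase reporter were treated in 384-well plates with kinase inhibitor library compounds at a final 10 µM for 24 h. Firefly luciferase or CellTiterGlo luminescence was then read on parallel plates. Well signals were normalised to the plate median (webcellHTS2, additive, no log transformation) and averaged over two independent replicates.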

[2] = tested on: HCT116; experiment: as above; conditions: 10 µM; treatment time 24 h; reporter: TCF4/Wnt
Procedure, shortened: as §1

[3] = tested on: SW480; experiment: as above; conditions: 10 µM; treatment time 24 h; reporter: 7TFP
Procedure, shortened: as §1

[4] = tested on: DLD1; experiment: TCF/Wnt firefly luciferase reporter signal relative to plate median (fraction of plate median); higher = higher Wnt reporter signal; conditions: 10 µM, treatment time 24 h
Procedure, shortened: as §1

[5] = tested on: HCT116; experiment: as above; conditions: 10 µM; treatment time 24 h; reporter: TCF4/Wnt
Procedure, shortened: as §1

[6] = tested on: SW480; experiment: as above; conditions: 10 µM; treatment time 24 h; reporter: 7TFP
Procedure, shortened: as §1

Compound	cell viability ([1]; reporter: 7TFP)	cell viability ([1]; reporter: TCF4/Wnt)	cell viability [2]	cell viability [3]	TCF/Wnt firefly luciferase reporter signal ([4]; reporter: 7TFP)	TCF/Wnt firefly luciferase reporter signal ([4]; reporter: TCF4/Wnt)	TCF/Wnt firefly luciferase reporter signal [5]	TCF/Wnt firefly luciferase reporter signal [6]
Nc1nc(Nc2ccc(S(N)(=O)=O)cc2)nn1C(=O)c1c(F)cccc1F	1.01 ± 0.14	1.05 ± 0.076	0.71 ± 0.11	1.24 ± 0.071	0.811 ± 0.057	1.59 ± 0.69	0.284 ± 0.018	1.09 ± 0.13
c1ccc2c(-c3cnn4cc(-c5ccc(N6CCNCC6)cc5)cnc34)ccnc2c1	0.666 ± 0.25	0.874 ± 0.093	0.62 ± 0.14	0.8895 ± 0.0064	1.02 ± 0.014	1.08 ± 0.18	0.634 ± 0.3	1.35 ± 0.11
Cc1nc(N)sc1-c1ccnc(Nc2ccc(N3CCOCC3)cc2)n1	1.09 ± 0.14	1.09 ± 0.085	1.07 ± 0.064	1.06 ± 0.028	1.24 ± 0.23	1.23 ± 0.36	1.72 ± 0.2	0.774 ± 0.36
Nc1cccc(-c2cc3c(Oc4cccc(O)c4)ncnc3[nH]2)c1	1.17 ± 0.085	1.06 ± 0.078	1.05 ± 0.028	0.92 ± 0.018	0.961 ± 0.098	1.01 ± 0.014	1.28 ± 0.085	0.966 ± 0.04
COc1cc2ncnc(Nc3cccc(Cl)c3)c2cc1OC [AG-1478 (Tyrphostin AG-1478)]	0.949 ± 0.059	1 ± 0.053	1.12 ± 0.014	0.9395 ± 0.005	0.847 ± 0.03	0.75 ± 0.1	1.015 ± 0.0071	0.962 ± 0.054
COc1cc(Nc2ncc(F)c(Nc3ccc4c(n3)N(COP(=O)(O)O)C(=O)C(C)(C)O4)n2)cc(OC)c1OC	0.895 ± 0.046	0.896 ± 0.073	0.8 ± 0.055	0.919 ± 0.028	0.86 ± 0.098	0.919 ± 0.089	2.02 ± 1.6	0.588 ± 0.28
Cc1ccc(NC(=O)c2cccc(C(C)(C)C#N)c2)cc1Nc1ccc2ncn(C)c(=O)c2c1	1.21 ± 0.05	1.08	0.955 ± 0.044	1.18 ± 0.028	1.04 ± 0.33	0.843 ± 0.048	1.2 ± 0.3	1.43 ± 0.12
CNC(=O)CN1CCC(Oc2cc3c(Nc4cccc(Cl)c4F)ncnc3cc2OC)CC1	1 ± 0.081	1.01 ± 0.059	1.05 ± 0.028	0.893 ± 0.0042	0.943 ± 0.19	0.862 ± 0.35	0.656 ± 0.43	0.849 ± 0.07
CNC(=O)c1cc(Oc2ccc(NC(=O)Nc3cc(C(C)(C)C)nn3-c3ccc4ncccc4c3)c(F)c2)ccn1 [DCC-2036 (Rebastinib)]	1.1 ± 0.13	1.265 ± 0.0071	0.985 ± 0.035	1.08 ± 0.099	0.817 ± 0.021	0.755 ± 0.047	0.895 ± 0.2	0.746 ± 0.06
COc1cc(Nc2c(C#N)cnc3cc(OCCCN4CCN(C)CC4)c(OC)cc23)c(Cl)cc1Cl [Bosutinib (SKI-606)]	0.869 ± 0.034	0.9025 ± 0.0021	0.864 ± 0.016	0.995 ± 0.035	0.4675 ± 0.0035	0.534 ± 0.021	0.242 ± 0.22	0.648 ± 0.23
N#CC(=C(/N)Sc1ccccc1N)/C(C#N)=C(\N)Sc1ccccc1N	1.08 ± 0.064	1.003 ± 0.0099	0.938 ± 0.043	1.06 ± 0.05	1.73 ± 0.11	1.27 ± 0.064	0.95 ± 0.071	1.59 ± 0.16
O=C1NC(=O)C(=Cc2ccc(-c3ccc(F)cc3)o2)S1 (stereo in doubt)	1.08 ± 0.11	1.11 ± 0.064	1.09 ± 0.11	0.937 ± 0.1	1.25 ± 0.021	1.55 ± 0.16	1.29 ± 0.38	1.1 ± 0.13
CCn1cc(-c2ccnc3[nH]c(-c4cccc(CN(C)C)c4)cc23)c(-c2ccc(NC(=O)N(C)C)cc2)n1	0.994 ± 0.11	0.9965 ± 0.0021	0.913 ± 0.05	1.07 ± 0.099	1.01 ± 0.11	1.05 ± 0.081	1.71 ± 0.028	1.02 ± 0.16
CNC(=O)c1ccccc1Sc1ccc2c(/C=C/c3ccccn3)n[nH]c2c1 [Axitinib]	0.9855 ± 0.0021	1 ± 0.052	0.965 ± 0.0028	0.906 ± 0.051	1.7 ± 0.057	1.97 ± 0.33	1.53 ± 0.89	1.36 ± 0.92
Cc1cnc(NC(=O)Nc2cc(Br)c(C)cc2OC[C@@H]2CNCCO2)cn1	0.833 ± 0.16	0.983 ± 0.096	0.805 ± 0.16	1.02 ± 0.089	1.06 ± 0.057	1.12 ± 0.028	0.894 ± 0.35	0.938 ± 0.012
O=C(Nc1cccc(Cl)c1)Nc1ncc(CCNc2ncnc3ccsc23)s1	0.87 ± 0.023	0.8545 ± 0.0064	0.947 ± 0.03	0.922 ± 0.012	0.743 ± 0.15	0.952 ± 0.029	1.45	0.82 ± 0.061
CNC(=O)c1ccc(C)c(-n2c(C)cc(OCc3ccc(F)cc3F)c(Br)c2=O)c1	1.07 ± 0.057	1.015 ± 0.0071	1.05 ± 0.035	0.868 ± 0.047	1.17 ± 0.24	1.02 ± 0.061	0.81 ± 0.046	1.02 ± 0.11
CCN(CC)CCNC(=O)c1c(C)[nH]c(/C=C2\C(=O)Nc3ccc(F)cc32)c1C [Sunitinib Malate (Sutent)]	0.867 ± 0.1	0.9685 ± 0.0035	0.659 ± 0.31	1.02 ± 0.15	0.939 ± 0.051	0.87 ± 0.18	0.605 ± 0.33	1.14 ± 0.21
CC(C)(C)c1cc(/C=C(\C#N)C(N)=S)cc(C(C)(C)C)c1O [Tyrphostin AG 879 (AG 879)]	0.851 ± 0.1	0.911 ± 0.098	0.979 ± 0.1	0.844 ± 0.018	0.707 ± 0.12	1.04 ± 0.042	0.791 ± 0.12	0.878 ± 0.041
Nc1cc(C(F)(F)F)c(-c2cc(N3CCOCC3)nc(N3CCOCC3)n2)cn1	0.777 ± 0.073	0.9145 ± 0.0078	0.56 ± 0.069	1.105 ± 0.0071	0.383 ± 0.085	0.75 ± 0.071	0.502 ± 0.057	0.704 ± 0.036
Cc1cc(CN2CCN(c3c(Br)cnc4nc(-c5ccc(N6CCN(C)CC6)cc5)[nH]c34)CC2)no1	1.09 ± 0.23	1.01 ± 0.021	1.04 ± 0.014	1.08 ± 0.057	1.42 ± 0.15	1.49 ± 0.18	1.72 ± 0.46	1.34 ± 0.4
